# Cruzain inh noDet – cruzain (T. cruzi) inhibition without detergent | purified cruzain, Z-FR-AMC fluorescence, no detergent | P25779 | Potency, µM, inactives show max response, negative = inhibition, actives largely listed as inhibitors | actives 2.3% (n = 200,000);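 also: plate controls were enzyme without inhibitor for no effect and buffer without enzyme for full effect; nearly all actives have a fitted effect of over 40% in size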
# Target sequence (P25779 123-467 limits assumed): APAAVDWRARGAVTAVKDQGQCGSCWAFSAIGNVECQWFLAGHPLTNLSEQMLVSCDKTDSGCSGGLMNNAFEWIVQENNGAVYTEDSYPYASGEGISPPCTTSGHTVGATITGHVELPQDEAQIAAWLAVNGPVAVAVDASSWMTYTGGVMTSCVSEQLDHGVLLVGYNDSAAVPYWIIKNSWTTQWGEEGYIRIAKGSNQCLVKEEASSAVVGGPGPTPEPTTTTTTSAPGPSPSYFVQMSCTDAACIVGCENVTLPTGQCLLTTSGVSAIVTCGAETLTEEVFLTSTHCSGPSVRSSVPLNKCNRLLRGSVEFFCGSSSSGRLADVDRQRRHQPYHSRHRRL
#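 Detergent-free condition (0.00005% Triton X-100) in acetate buffer pH 5.5 with DTT. 1.5 nM enzyme and compound were pre-mixed 15 min, then 2 uM Z-FR-AMC substrate added; reaction progress from fluorescence change between first and third reads (60 s).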
# Cruzain inh Det – blocks cruzain activity in presence of Triton detergent; P25779; purified cruzain, Z-FR-AMC fluorescence, 0.01% Triton; Potency, µM, for inactives: max response, negative = inhibition, most hits filed as inhibitors; actives 0.43% (n = 200,000);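 also: plate controls were neutral wells for no effect and buffer without enzyme for full effect; nearly all actives have a fitted effect of over 40% in size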
#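 15 min RT preincubation of 1.5 nM cruzain with compound, then 2 uM Z-FR-AMC added; kinetic AMC fluorescence, 60 s delta. Triton X-100 0.01%, pH 5.5.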
# Papain counter – blocks papain protease activity, flagging nonselective cruzain hits. shares compounds with Cruzain inh Det. purified papain, Z-FR-AMC fluorescence cleavage. Potency, µM, without a hit: max response, negative = inhibition, usual class: inhibitors. actives 41% (n = 410). AID 2161;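 also: 0% = no-compound wells and -100% = no-enzyme wells; nearly all actives have a fitted effect of over 35% in size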
# Target sequence (P00784 whole entry, looked up): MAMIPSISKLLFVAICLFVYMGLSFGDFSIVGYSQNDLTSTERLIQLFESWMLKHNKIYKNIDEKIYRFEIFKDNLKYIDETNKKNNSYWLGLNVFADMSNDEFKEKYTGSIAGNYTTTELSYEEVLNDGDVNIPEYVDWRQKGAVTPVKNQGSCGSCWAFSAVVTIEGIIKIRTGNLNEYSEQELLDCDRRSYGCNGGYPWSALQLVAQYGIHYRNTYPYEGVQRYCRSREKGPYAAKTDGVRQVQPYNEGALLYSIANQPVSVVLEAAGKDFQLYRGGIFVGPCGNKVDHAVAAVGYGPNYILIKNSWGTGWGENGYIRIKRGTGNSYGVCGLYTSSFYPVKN
# An asterisk follows results filed as active; u = inconclusive; x = no result given; ! = not active in a repeat. In the library only some 2.6% were active in any assay of this set; here they are far more common. Calls follow the shape of the dose curve; as a rule, active = well fitted curve in the direction sought with a large enough effect; inconclusive = small, poorly fitted or top-dose-only effect, or another doubt; inactive = no such curve, though single readings can be large; an effect the other way counts as inactive or inconclusive. Potency is read from the fitted curve at half-maximal effect.
SMILES,Cruzain inh noDet,Cruzain inh Det,Papain counter
Cc1ccccc1C(=O)Nc1cccc(C(=O)OCc2cc(=O)n3c(C)csc3n2)c1,7%,0%,x
Cc1ccc(S(=O)(=O)C2(C(=O)Nc3ccc(Cl)c(C(F)(F)F)c3)CC2)cc1,7%,-10%,x
COc1ccc(-c2nnc(C3CCN(C(=O)c4ccccc4F)CC3)o2)cc1,-11%,-4%,x
CCn1nc(-c2ccccc2C)nc2c(=O)n(C)c(=O)nc1-2,x,x,-9%
COc1ccc(C(=O)N2CCC(c3nc4ccccc4s3)CC2)cc1Cl,u,-10%,x
COc1ccc(NC(=O)c2c(-c3ccccc3)c(-c3ccccc3)nn(C)c2=O)cc1OC,u,-3%,x
O=C(Nc1c(C(=O)N2CCN(c3ccccc3)CC2)oc2ccccc12)c1ccccc1F,-14%,-3%,x
CCOC(=O)C(C(=O)OCC)N(C#N)c1nc(SC)nc(N(C)C)n1,3.2µM*,2.5µM*,16µM*
O=C(Nc1ccccc1)c1ccc2nc(-c3ccco3)c(-c3ccco3)nc2c1,u,u,13µM*
Cc1cccc(C2=NN(c3ccccc3)[C@H](CO)[C@H]2c2ccc(F)cc2)c1,u,-13%,x
O=c1oc2cc(OCc3ccc(C(F)(F)F)cc3)ccc2cc1-c1ccccn1,-10%,3%,x
COc1ccc(/C=C/C(=O)Nc2ccc(-n3nncc3-c3ccc(Br)cc3)cc2)cc1OC,x,x,-20%
CCOc1ccc2[nH]c(=O)c(CN(Cc3ccco3)C(CC)c3nnnn3Cc3ccccc3)cc2c1 (configuration not stated),11%,-11%,x
Cc1ccc(N2CC(NC(=O)C3CCCCC3)CC2=O)cc1C (configuration not stated),-4%,0%,x
CCOC(=O)C(C)(C)[C@H](O)C(C)C,-9%,4%,x
N#Cc1nc(N2CCOCC2)nc(N2CCOCC2)n1,1.3µM*,1.1µM*,1.3µM*
COC(=O)c1ccc(Cl)c(-c2ccc(/C=N/NC(=O)Nc3ccccc3)o2)c1,u,-7%,x
CCOc1ccc(OCC(=O)NCCS(=O)(=O)N2CCN(c3ccc(OC)cc3)CC2)cc1,-6%,0%,x
CC1=Nn2c(nnc2-c2cc(-c3ccccc3)n[nH]2)SC1,6%,0%,x
Cc1ccc(C)c(CN2C(=O)c3ccccc3Sc3ccc(C(=O)NCc4ccc5c(c4)OCO5)cc32)c1,20µM*,-1%,8%
O=C(Nc1nc2c(Cl)cccc2s1)c1ccc(Br)o1,15%,7%,x
COC(=O)CS(=O)(=O)c1nnc([C@H](Cc2ccccc2)NC(=O)OC(C)(C)C)o1,10µM*,7.1µM*,5.6µM*
CCCCNC(=O)Cn1c(SCc2cccc(F)c2)nc2ccncc21,x,x,-10%
COc1ccc(/C=N/Nc2nnc(-c3ccccc3)c(=O)[nH]2)cc1,-17%,0%,x
O=C1C=CC(=O)C2=C1C1c3ccccc3C2c2ccccc21,-2%,3%,x
SMILES,Cruzain inh noDet,Cruzain inh Det,Papain counter
N=C1N=C(N)c2cc3ccccc3cc21,-14%,-9%,x
COc1ccc(OCC(=O)NC(=S)Nc2ccc3c4c(cccc24)CC3)cc1,u,-12%,x
Cn1c(=O)c2c(-c3ccccc3)n(-n3cnnc3)cc2n(C)c1=O,6.3µM*,8.9µM*,13µM*
CC(=O)c1ccc(N2C(=O)N(Cc3ccc(F)cc3)c3ccccc3S2(=O)=O)cc1,20%,-2%,x
CCCSc1oc(-c2cccs2)nc1S(=O)(=O)c1ccc(Cl)cc1,-20%,-10%,x
CCOc1ccc(Nc2nc3ccccc3n3c(CC)nnc23)cc1,-3%,0%,x
Cn1nc(-c2ccccc2)nc2c(=O)n(C)c(=O)nc1-2,x,x,-4%
CCc1cccc(NS(=O)(=O)c2ccc3c(c2)N(CC(=O)OC)C(=O)CS3)c1,9%,-10%,x
Cc1ccc(NC(=O)c2cc(S(=O)(=O)N3CCOCC3)c(Cl)cc2Cl)cc1,2%,0%,x
CCc1ccc(OCCn2c(CCNC(=O)C3CCCCC3)nc3ccccc32)cc1,x,x,-5%
COc1ccc(-c2noc(CSc3nc4ccccc4c(=O)n3-c3ccccc3)n2)cc1OC,12%,-1%,x
Cc1ccc(C)c(NC(=O)CSc2ncc(S(=O)(=O)c3ccc(C)c(Cl)c3)c(=O)[nH]2)c1,49%,-11%,x
CC1CCC/C(=C(\C#N)c2nc(-c3cc4ccccc4oc3=O)cs2)C1 (configuration not stated),-15%,-7%,x
CCOc1cccc(-c2nn3c(-c4cc(C)[nH]n4)nnc3s2)c1,-4%,1%,8%
COc1ccc(-c2nc3c(=O)n(C)c(=O)nc-3n(C)n2)cc1,x,x,-10%
Cc1ccc(Cn2c(CCNC(=O)c3cccc(C)c3)nc3ccccc32)cc1,25%,5µM*,-12%
Cc1cc(C)n(-c2nc3ccccc3nc2Nc2ccc(Cl)cc2Cl)n1,-5%,1%,x
Cc1ccccc1NC(=O)Cn1c(=O)n(Cc2ccc3c(c2)OCO3)c(=O)c2oc3ccccc3c21,5%,1%,x
CCOC(=O)c1c(S(=O)(=O)N2CCCC(C(=O)Nc3ccc(C)cc3C)C2)c(C)n(CC)c1C (configuration not stated),u,1%,x
CN(C)c1ccc(-c2nc(-c3ccncc3)no2)cc1[N+](=O)[O-],-6%,-2%,x
O=C(NCCc1nc2ccccc2n1CCCOc1ccccc1)C1CCCCC1,x,x,-20%
NC(=S)n1[nH]c(-c2ccc([N+](=O)[O-])cc2)c(N=Nc2ccc(O)cc2)c1=O,0.63µM*,0.35µM*,-1%
CCNC(=O)c1ccc(C)c(-n2c(C)nc3cccnc32)c1,2%,-3%,x
CCc1nnc(/N=C/c2c(O)n(-c3ccc(Cl)cn3)c(=O)c3ccccc23)s1,u,-7%,x
CCOCCCNC(=O)c1c(NC(=O)c2cc(=O)c3cc(C)c(C)cc3o2)sc2c1CCC2,-5%,2%,x
SMILES,Cruzain inh noDet,Cruzain inh Det,Papain counter
CCOCCn1ccc2c(OCC(=O)NCc3ccc(F)cc3)cccc2c1=O,-4%,-1%,x
N#Cc1nc(Nc2ccc(-c3ccccc3)cc2)nc(NC2CCCC2)n1,x,x,3.5µM*
Cc1ccc(Cn2c(=O)n(CCc3ccccc3)c(=O)c3c(C)c(C)sc32)cc1,-10%,0%,x
CCC(C)[C@@H](NC(=O)OC(C)(C)C)c1nnc(S(=O)(=O)Cc2cccc(C)c2)o1 (some centres not stated),7.9µM*,3.2µM*,13µM*
Cc1ccccc1-c1cncnc1NCc1cccs1,-9%,1%,x
Cc1ccc(C)c(NC(=O)CN2C(=O)COc3ccc(Cl)cc32)c1,17%,-1%,x
CCOC(=O)C(C(=O)OCC)N(C#N)c1nc(OC)nc(N(C)C)n1,10µM*,3.5µM*,28µM*
Cc1ccc(S(=O)(=O)N[C@@H](Cc2ccccc2)C(=O)CCl)cc1,3.2µM*,7.1µM*,16µM*!
COc1ccc(-c2nn3c(-c4cc(-c5ccccc5)n[nH]4)nnc3s2)cc1OC,x,x,-18%
Cc1ccc2cccc(NC(=O)c3ccc(-c4cccc([N+](=O)[O-])c4)o3)c2n1,-10%,-2%,x
CCOc1ccc(S(=O)(=O)N2CCN(c3ccc(Cl)c(Cl)c3)CC2)c2ccccc12,10%,2%,x
O=C(NCc1ccc(F)cc1)c1ccc(Nc2nc3ccccc3n3nnnc23)cc1,12%,0%,x
O=C(CNC(=O)C1CCCCC1)OCc1ccccc1,x,x,-32%
Cc1nc2cc(-c3ccccc3)nn2c(C)c1CCC(=O)N1CCN(c2ccccc2)CC1,u,3%,-30%
COc1ccc(OC)c(NC(=O)c2cc(-c3cc(Cl)ccc3O)n[nH]2)c1,u,0%,x
